Laboratory results published in PubChem BioAssay (EPA / NIEHS).
Records with an inconclusive call do not appear. More than one record can exist for a structure, and the calls need not agree. Calls of active or inactive are those of the source. Rule for the calls, unless noted: active = hit-call score of the fitted dose curve at least 0.9, where 1 is the maximum; inactive = score below 0.9.

Key:
[1] = ATG_PPRE_CIS: Attagene CIS-FACTORIAL HepG2 Assay for human Peroxisome Proliferator-activated Response Element (PPRE) (AID 2282958); details: HepG2 PPRE cis-element reporter, Attagene transcription factor profiling; actives raise or lower the signal
Procedure, shortened: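 Multiplexed reporter transcription units under cis-regulatory promoters were transfected into HepG2 cells to capture endogenous factor activity. A 24 h incubation preceded RNA isolation and fluorescent RT-PCR fragment analysis.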

[2] = ATG_RORE_CIS: Attagene CIS-FACTORIAL HepG2 Assay for human RAR-related Orphan Receptor Element (RORE) (AID 2282959); details: HepG2 Attagene cis-factorial RORE reporter, mRNA; actives raise or lower the signal
Procedure, shortened: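 Fluorescence intensity of reporter-specific cDNA fragments, separated by capillary electrophoresis, gives the signal. Source: HepG2 liver cells transiently transfected with cis-element reporters and exposed 24 h; DMSO-normalized bidirectional fit.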

[3] = ATG_Sox_CIS: Attagene CIS-FACTORIAL HepG2 Assay for human SRY-box transcription factor (SOX) (AID 2282960); details: HepG2 Attagene cis-factorial SOX reporter, mRNA; actives raise or lower the signal
Procedure, shortened: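 After 24 h of chemical treatment, transfected HepG2 reporter cells are lysed for total RNA. Transcript levels come from RT-PCR with labelled primer extension and capillary electrophoresis, analysed bidirectionally versus DMSO.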

[4] = molecular target: Transcription factor Sp1 (Homo sapiens) (UniProt P08047); assay: ATG_Sp1_CIS: Attagene CIS-FACTORIAL HepG2 Assay for human Specificity Protein 1 (Sp1) (AID 2282961); details: HepG2 Sp1 cis-reporter transcription, actives raise or lower the signal
Procedure, shortened: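 Sp1-driven reporter mRNA, read as capillary electrophoresis fluorescence after RT-PCR, in transiently transfected HepG2 cells dosed for 24 h; signal change in either direction relative to DMSO.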

[5] = ATG_SREBP_CIS: Attagene CIS-FACTORIAL HepG2 Assay for human Sterol Regulatory Element Binding (SREBP) (AID 2282962); details: HepG2 Attagene cis-factorial SREBP reporter, mRNA; actives raise or lower the signal
Procedure, shortened: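 Endogenous factor activity is measured in HepG2 through multiplexed reporter units under cis-element control. Following a 24 h incubation, reporter transcripts are reverse-transcribed, PCR-amplified and sized by capillary electrophoresis; activity is fitted in both directions relative to DMSO.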

[6] = molecular target: Signal transducer and activator of transcription 3 (Homo sapiens) (UniProt P40763); assay: ATG_STAT3_CIS: Attagene CIS-FACTORIAL HepG2 Assay for human Signal Transducer and Activator of Transcription 3 (STAT3) (AID 2282963); details: HepG2, Attagene cis-factorial STAT3 reporter transcription; actives raise or lower the signal
Signal transducer and activator of transcription 3 (Homo sapiens), sequence (P40763 whole entry, looked up, the tested form may be a part): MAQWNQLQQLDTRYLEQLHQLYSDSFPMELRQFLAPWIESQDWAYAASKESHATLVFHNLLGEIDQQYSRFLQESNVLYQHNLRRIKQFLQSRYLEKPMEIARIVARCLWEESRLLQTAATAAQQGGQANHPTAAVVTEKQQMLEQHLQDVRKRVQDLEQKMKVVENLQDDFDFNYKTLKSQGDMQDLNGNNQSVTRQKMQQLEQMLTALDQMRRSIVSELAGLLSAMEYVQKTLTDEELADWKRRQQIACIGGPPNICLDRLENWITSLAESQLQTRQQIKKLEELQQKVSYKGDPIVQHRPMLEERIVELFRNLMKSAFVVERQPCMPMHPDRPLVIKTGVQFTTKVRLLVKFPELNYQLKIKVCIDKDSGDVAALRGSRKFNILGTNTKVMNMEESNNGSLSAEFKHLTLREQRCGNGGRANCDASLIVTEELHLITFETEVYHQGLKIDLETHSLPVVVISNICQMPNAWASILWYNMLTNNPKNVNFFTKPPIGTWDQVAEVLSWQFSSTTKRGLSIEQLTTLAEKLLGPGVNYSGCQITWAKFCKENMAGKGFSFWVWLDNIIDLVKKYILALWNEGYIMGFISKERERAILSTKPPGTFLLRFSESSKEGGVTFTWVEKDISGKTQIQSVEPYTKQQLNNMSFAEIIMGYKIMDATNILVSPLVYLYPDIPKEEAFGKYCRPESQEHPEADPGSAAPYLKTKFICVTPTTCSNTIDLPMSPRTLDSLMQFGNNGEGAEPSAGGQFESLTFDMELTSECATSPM
Procedure, shortened: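 Readout: fluorescent reporter mRNA fragments resolved by capillary electrophoresis. Setup: HepG2 transfected with MRTUs reporting endogenous transcription-factor activity, dosed 24 h. Gain or loss of signal fitted bidirectionally against DMSO control.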

[7] = ATG_TA_CIS: Attagene CIS-FACTORIAL HepG2 Assay for human TA Basal Promoter (AID 2282964); details: HepG2 Attagene CIS-factorial TA basal promoter reporter; actives raise or lower the signal
Procedure, shortened: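 Fluorescence from labelled RT-PCR reporter fragments, separated by capillary electrophoresis, gives the signal. Cells: HepG2 transiently carrying multiple reporter units, 24 h chemical dosing. Gain or loss relative to DMSO.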

[8] = ATG_TCF_b_cat_CIS: Attagene CIS-FACTORIAL HepG2 Assay for human T-Cell-Factor with beta-catenin (TCF/b-cat) (AID 2282965); details: HepG2 TCF/beta-catenin cis-reporter transcription, actives raise or lower the signal
Procedure, shortened: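 HepG2, transient MRTU transfection, cis-element-driven reporters (endogenous TFs). 24 h compound exposure. Readout: reporter mRNA by RT-PCR + 6-FAM primer extension, HpaI digest, capillary electrophoresis. Gain/loss fit vs DMSO baseline.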

[9] = ATG_TAL_CIS: Attagene CIS-FACTORIAL HepG2 Assay for human TAL Basal Promoter (AID 2282966); details: HepG2 Attagene cis-factorial TAL promoter reporter; actives raise or lower the signal;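 note: background control endpoint measuring basal TAL promoter reporter mRNA not a specific factor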
Procedure, shortened: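 After 24 hours of chemical exposure, transfected HepG2 cells yielded RNA that was converted to 6-FAM-labelled, HpaI-digested reporter fragments for capillary electrophoresis. Values derive from bidirectional fitting against DMSO controls.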

[10] = ATG_VDRE_CIS: Attagene CIS-FACTORIAL HepG2 Assay for human Vitamin D Receptor Element (VDRE) (AID 2282968); details: HepG2 VDRE cis-reporter transcription, actives raise or lower the signal
Procedure, shortened: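 Transient MRTU transfection of HepG2, 24 h compound exposure. Readout: reporter transcripts via RT-PCR and capillary electrophoresis, fluorescence. Bidirectional fit vs DMSO.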

[11] = molecular target: Estrogen receptor (Homo sapiens) (UniProt P03372); assay: ATG_ERa_TRANS: Attagene TRANS-FACTORIAL HepG2 Assay for human Estrogen Receptor alpha (ERa) (AID 2282970; active = hit-call score of the fitted dose curve at least 0.9, where 1 is the maximum); details: HepG2 Attagene TRANS ERa GAL4 reporter, mRNA
Estrogen receptor (Homo sapiens), sequence (P03372 whole entry, looked up, the tested form may be a part): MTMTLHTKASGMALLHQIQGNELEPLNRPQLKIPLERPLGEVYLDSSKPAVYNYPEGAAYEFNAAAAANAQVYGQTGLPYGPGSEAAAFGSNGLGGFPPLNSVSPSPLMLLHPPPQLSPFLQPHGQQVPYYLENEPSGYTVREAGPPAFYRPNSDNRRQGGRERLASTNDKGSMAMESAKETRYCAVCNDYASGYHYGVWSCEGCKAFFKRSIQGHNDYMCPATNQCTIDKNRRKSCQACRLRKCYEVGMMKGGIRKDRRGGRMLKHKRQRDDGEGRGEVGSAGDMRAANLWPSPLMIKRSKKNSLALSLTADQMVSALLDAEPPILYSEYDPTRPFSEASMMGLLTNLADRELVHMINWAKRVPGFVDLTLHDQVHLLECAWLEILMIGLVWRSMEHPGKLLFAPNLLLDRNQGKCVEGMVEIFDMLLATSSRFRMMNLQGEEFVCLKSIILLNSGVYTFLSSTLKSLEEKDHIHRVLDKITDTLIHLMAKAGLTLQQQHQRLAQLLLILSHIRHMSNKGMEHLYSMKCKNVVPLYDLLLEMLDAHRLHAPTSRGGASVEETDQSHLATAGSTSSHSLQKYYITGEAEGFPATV
Procedure, shortened: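 Liver-derived HepG2 cells expressing chimeric nuclear receptor-Gal4 proteins from transient transfection were exposed for 24 hours. Gain of reporter mRNA signal versus DMSO, read by capillary electrophoresis of FAM-labelled PCR products, was recorded.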

[12] = molecular target: X-box-binding protein 1 (Homo sapiens) (UniProt P17861); assay: ATG_Xbp1_CIS: Attagene CIS-FACTORIAL HepG2 Assay for human X-box Binding Protein 1 (XBP1) (AID 2282972); details: HepG2 XBP1 cis-element reporter, Attagene multiplex; actives raise or lower the signal
X-box-binding protein 1 (Homo sapiens), sequence (P17861 whole entry, looked up): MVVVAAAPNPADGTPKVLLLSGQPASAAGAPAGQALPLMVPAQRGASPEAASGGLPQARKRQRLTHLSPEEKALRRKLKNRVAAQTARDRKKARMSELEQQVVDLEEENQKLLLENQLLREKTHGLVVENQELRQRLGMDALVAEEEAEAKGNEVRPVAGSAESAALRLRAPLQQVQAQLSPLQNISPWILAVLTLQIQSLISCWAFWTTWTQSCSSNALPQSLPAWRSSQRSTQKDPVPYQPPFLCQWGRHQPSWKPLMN
Procedure, shortened: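 Multiplexed cis-reporter readout in transfected HepG2 liver cells. Exposure lasted 24 hours. Activity in either direction was fitted against DMSO as negative control and baseline.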

[13] = ATG_GAL4_TRANS: Attagene TRANS-FACTORIAL HepG2 Assay for GAL4 (Internal Marker) (AID 2282976; active = hit-call score of the fitted dose curve at least 0.9, where 1 is the maximum); details: HepG2 Attagene TRANS GAL4 internal marker reporter
Procedure, shortened: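 First, HepG2 cells were transfected with reporter units under GAL4-UAS control. Next, they were treated with chemical for 24 h. Finally, RNA was reverse-transcribed, PCR-amplified, FAM-labelled and resolved by capillary electrophoresis, with induction scored against DMSO.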

[14] = ATG_TGFb_CIS: Attagene CIS-FACTORIAL HepG2 Assay for human Transforming Growth Factor (TGF) (AID 2282967); details: HepG2 Attagene CIS TGFb reporter, mRNA transcription; actives raise or lower the signal
Procedure, shortened: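 Bidirectional fitting relative to DMSO gave the endpoint. Underlying data: reporter mRNA from HepG2 cells carrying transiently transfected cis-regulated reporter constructs, harvested 24 h after dosing and analyzed by RT-PCR and capillary electrophoresis.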

[15] = ATG_M_19_TRANS: Attagene TRANS-FACTORIAL HepG2 Assay for M19 Transcription Factor (Internal Marker) (AID 2282974; active = hit-call score of the fitted dose curve at least 0.9, where 1 is the maximum); details: HepG2 Attagene TRANS-FACTORIAL M19 internal marker reporter
Procedure, shortened: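 Measured here: internal-marker reporter transcript from HepG2 cells transfected with MRTUs, harvested at 24 h. cDNA PCR products were 6-FAM labelled by primer extension, cut with HpaI for 2 h at 37 C, and resolved by CE.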

[16] = molecular target: Estrogen-related receptor gamma (Homo sapiens) (UniProt P62508); assay: ATG_ERRg_TRANS: Attagene TRANS-FACTORIAL HepG2 Assay for human Estrogen-Related Receptor gamma (ERRg) (AID 2282977; active = hit-call score of the fitted dose curve at least 0.9, where 1 is the maximum;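 note: hits increase reporter signal over DMSO so potencies reflect activators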); details: HepG2 Attagene TRANS reporter, ERRg transactivation
Estrogen-related receptor gamma (Homo sapiens), sequence (P62508 whole entry, looked up, the tested form may be a part): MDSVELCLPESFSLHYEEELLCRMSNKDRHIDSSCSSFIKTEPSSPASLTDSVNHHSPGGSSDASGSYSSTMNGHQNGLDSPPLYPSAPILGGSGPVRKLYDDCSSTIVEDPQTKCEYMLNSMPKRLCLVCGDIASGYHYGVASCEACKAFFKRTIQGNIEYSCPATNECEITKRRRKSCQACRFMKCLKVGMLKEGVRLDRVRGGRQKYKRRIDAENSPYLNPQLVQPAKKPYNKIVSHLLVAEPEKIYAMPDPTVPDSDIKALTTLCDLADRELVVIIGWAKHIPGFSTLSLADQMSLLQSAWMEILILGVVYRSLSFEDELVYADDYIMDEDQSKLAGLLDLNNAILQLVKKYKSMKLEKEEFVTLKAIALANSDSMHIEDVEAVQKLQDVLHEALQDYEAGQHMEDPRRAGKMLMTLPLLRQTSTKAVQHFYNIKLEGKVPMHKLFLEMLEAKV
Procedure, shortened: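 Readout: fluorescent reporter-mRNA fragments resolved by capillary electrophoresis after RT-PCR and HpaI cut. Cells: transiently transfected HepG2 carrying GAL4-UAS reporters driven by exogenous NR-Gal4 chimeras, dosed 24 h. Activity fitted upward relative to DMSO baseline.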

[17] = molecular target: Nuclear receptor subfamily 1 group I member 3 (Homo sapiens) (UniProt Q14994); assay: ATG_CAR_TRANS: Attagene TRANS-FACTORIAL HepG2 Assay for human Constitutive Androstane Receptor (CAR) (AID 2282969; active = hit-call score of the fitted dose curve at least 0.9, where 1 is the maximum;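 note: activators raise reporter mRNA above DMSO so AC50 marks induction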); details: HepG2 Attagene TRANS-FACTORIAL CAR reporter
Nuclear receptor subfamily 1 group I member 3 (Homo sapiens), sequence (Q14994 whole entry, looked up, the tested form may be a part): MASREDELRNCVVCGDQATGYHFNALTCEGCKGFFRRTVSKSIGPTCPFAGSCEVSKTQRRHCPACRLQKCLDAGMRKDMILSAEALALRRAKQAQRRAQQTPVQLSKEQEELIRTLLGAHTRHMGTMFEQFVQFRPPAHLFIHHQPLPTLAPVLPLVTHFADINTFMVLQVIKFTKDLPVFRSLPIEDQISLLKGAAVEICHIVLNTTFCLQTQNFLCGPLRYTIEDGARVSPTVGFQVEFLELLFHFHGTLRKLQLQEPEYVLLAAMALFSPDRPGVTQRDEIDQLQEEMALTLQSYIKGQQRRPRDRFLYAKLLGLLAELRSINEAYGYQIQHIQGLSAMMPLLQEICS
Procedure, shortened: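 Transiently transfected HepG2, multiplex TRANS reporters (CAR-Gal4 chimera driving GAL4-UAS reporter). 24 h dosing. Readout: reporter transcript by RT-PCR + capillary electrophoresis, fluorescence intensity; positive direction vs DMSO.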

[18] = molecular target: Steroid hormone receptor ERR1 (Homo sapiens) (UniProt P11474); assay: ATG_ERRa_TRANS: Attagene TRANS-FACTORIAL HepG2 Assay for human Estrogen-Related Receptor alpha (ERRa) (AID 2282971; active = hit-call score of the fitted dose curve at least 0.9, where 1 is the maximum); details: HepG2 Attagene TRANS reporter, ERRa transactivation
Steroid hormone receptor ERR1 (Homo sapiens), sequence (P11474 whole entry, looked up, the tested form may be a part): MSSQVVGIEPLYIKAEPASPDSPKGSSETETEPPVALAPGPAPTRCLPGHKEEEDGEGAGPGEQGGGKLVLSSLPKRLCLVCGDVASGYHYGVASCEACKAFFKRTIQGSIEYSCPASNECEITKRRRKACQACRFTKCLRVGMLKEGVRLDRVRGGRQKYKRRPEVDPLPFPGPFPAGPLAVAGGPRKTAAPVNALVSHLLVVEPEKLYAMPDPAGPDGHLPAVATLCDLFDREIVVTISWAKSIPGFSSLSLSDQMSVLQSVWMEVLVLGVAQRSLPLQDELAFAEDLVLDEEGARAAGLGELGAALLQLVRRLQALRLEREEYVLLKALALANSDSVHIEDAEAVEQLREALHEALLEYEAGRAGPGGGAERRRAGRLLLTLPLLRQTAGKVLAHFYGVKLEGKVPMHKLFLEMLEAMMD
Procedure, shortened: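 Reporter transcript induction was quantified by RT-PCR and capillary electrophoresis of FAM-labelled, HpaI-cut products after 24 h treatment of HepG2 cells carrying transiently transfected GAL4-UAS reporter units and an exogenous ERRa-Gal4 fusion; activity scored as increase over DMSO.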

[19] = molecular target: Androgen receptor (Homo sapiens) (UniProt P10275); assay: ATG_AR_TRANS: Attagene TRANS-FACTORIAL HepG2 Assay for human Androgen Receptor (AR) (AID 2282973; active = hit-call score of the fitted dose curve at least 0.9, where 1 is the maximum); details: HepG2 Attagene TRANS-FACTORIAL AR reporter transcription
Androgen receptor (Homo sapiens), sequence (P10275 whole entry, looked up, the tested form may be a part): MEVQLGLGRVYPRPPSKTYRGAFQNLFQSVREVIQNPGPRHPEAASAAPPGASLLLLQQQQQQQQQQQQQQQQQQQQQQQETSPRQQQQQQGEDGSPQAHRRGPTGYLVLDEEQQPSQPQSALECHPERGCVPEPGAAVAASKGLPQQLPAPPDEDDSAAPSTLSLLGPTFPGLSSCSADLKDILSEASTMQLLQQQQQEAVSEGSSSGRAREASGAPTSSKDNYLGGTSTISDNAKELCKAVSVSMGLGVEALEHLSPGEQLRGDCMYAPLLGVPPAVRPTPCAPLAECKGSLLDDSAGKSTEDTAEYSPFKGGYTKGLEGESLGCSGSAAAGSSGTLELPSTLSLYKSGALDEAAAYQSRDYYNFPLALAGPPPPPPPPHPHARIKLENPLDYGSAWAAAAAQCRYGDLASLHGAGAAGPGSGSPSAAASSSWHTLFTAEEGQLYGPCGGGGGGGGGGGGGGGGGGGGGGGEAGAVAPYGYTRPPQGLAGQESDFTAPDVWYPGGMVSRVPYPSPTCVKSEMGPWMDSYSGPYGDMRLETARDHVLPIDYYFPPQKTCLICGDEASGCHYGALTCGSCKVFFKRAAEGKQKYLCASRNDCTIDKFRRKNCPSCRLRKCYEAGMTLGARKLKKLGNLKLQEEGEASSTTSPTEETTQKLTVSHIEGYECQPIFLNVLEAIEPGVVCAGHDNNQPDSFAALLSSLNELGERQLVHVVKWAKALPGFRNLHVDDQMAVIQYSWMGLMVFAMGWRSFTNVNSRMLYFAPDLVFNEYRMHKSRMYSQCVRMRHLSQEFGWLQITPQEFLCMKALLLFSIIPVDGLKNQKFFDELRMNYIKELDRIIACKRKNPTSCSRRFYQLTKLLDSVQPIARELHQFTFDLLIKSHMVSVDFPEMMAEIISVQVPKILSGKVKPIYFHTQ
Procedure, shortened: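 Steps: transfect HepG2 with multiple GAL4-UAS reporter transcription units (TRANS format, exogenous NR-Gal4 protein); dose 24 h; isolate RNA, reverse-transcribe, PCR-amplify, FAM-label, HpaI-digest; resolve by capillary electrophoresis. Positive direction vs DMSO.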

[20] = molecular target: Glucocorticoid receptor (Homo sapiens) (UniProt P04150); assay: ATG_GR_TRANS: Attagene TRANS-FACTORIAL HepG2 Assay for human Glucocorticoid Receptor (GR) (AID 2282978; active = hit-call score of the fitted dose curve at least 0.9, where 1 is the maximum;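 note: activators score as hits since higher reporter transcript over DMSO is fitted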); details: HepG2 Attagene TRANS GR reporter, mRNA transcription
Glucocorticoid receptor (Homo sapiens), sequence (P04150 whole entry, looked up, the tested form may be a part): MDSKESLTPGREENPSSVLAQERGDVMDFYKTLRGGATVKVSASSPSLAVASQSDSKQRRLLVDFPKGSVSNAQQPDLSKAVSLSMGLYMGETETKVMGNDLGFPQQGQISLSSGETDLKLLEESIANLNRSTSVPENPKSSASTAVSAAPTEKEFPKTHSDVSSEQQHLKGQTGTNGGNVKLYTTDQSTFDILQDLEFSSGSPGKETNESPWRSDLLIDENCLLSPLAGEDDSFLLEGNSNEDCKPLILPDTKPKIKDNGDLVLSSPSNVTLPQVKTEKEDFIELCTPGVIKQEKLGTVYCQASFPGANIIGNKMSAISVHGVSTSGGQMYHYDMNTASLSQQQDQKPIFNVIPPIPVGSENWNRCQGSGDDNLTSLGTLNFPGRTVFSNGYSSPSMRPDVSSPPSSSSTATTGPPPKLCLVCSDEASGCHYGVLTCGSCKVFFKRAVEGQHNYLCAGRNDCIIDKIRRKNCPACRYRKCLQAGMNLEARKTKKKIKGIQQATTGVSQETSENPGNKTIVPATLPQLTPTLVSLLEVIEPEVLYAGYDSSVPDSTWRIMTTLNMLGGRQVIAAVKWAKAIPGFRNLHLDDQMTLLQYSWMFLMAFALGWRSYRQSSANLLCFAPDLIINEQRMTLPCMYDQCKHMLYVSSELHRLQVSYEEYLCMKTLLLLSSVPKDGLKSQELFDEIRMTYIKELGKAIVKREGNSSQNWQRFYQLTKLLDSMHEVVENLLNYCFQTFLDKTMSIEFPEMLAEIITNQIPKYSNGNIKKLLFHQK
Procedure, shortened: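 Measurement of GAL4-UAS-driven reporter mRNA in human HepG2 liver cells 24 h post-dosing, using RT-PCR with fluorescent labelling and capillary electrophoresis; the transfected constructs report exogenous NR-GAL4 chimera activity, fitted upward against DMSO.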

Measured: AC50

CCC(C)c1cccc(C(C)CC)c1O (configuration not stated)
active: [11] 24.4 µM
not listed: [13] | [14] | [15] | [16] | [17] | [18] | [19] | [20]
inactive: all other assays above

N#CCCO
not listed: [9] | [14] | [15] | [16] | [17] | [18] | [19] | [20]
inactive: all other assays above

O=[N+]([O-])c1c(Cl)c(Cl)cc(Cl)c1Cl
not listed: [9] | [13] | [17] | [18] | [19] | [20]
inactive: all other assays above

Nc1cccc(Cl)c1
not listed: [13] | [14] | [19] | [20]
inactive: all other assays above

CC12CC1(C)C(=O)N(c1cc(Cl)cc(Cl)c1)C2=O (configuration not stated)
active: [10] 8.04 µM
inactive: [1] | [2] | [3] | [4] | [5] | [6] | [7] | [8] | [9] | [10] | [17] | [12] | [19] | [15] | [13] | [20]

COc1cccc(C=O)c1
not listed: [11] | [14] | [19] | [20]
inactive: all other assays above

CN(C)P(=O)(N(C)C)N(C)C
not listed: [14] | [17] | [19] | [20]
inactive: all other assays above

CCCCC(CC)CO[N+](=O)[O-] (configuration not stated)
inactive: [1] | [3] | [4] | [5] | [6] | [7] | [8] | [9] | [12] | [20]
active: [2] 99.5 µM | [10] 143 µM

O=C1C(Cl)=C(Cl)C(=O)c2ccccc21
not listed: [9] | [17] | [19]
inactive: all other assays above

CC(C)(c1ccc(OCC2CO2)cc1)c1ccc(OCC2CO2)cc1 (configuration not stated)
inactive: [1] | [3] | [4] | [6] | [14] | [15] | [13] | [20]
active: [2] 33.4 µM | [5] 15.1 µM | [7] 33.4 µM | [8] 49.7 µM | [10] 24.9 µM | [12] 24.4 µM

O=CC=O
not listed: [10] | [13] | [15] | [16] | [17] | [18]
inactive: all other assays above

C[C@]12CC[C@H](O)CC1=CC[C@@H]1[C@@H]2CC[C@]2(C)C(=O)CC[C@@H]12
not listed: [11] | [16] | [17] | [18] | [19]
inactive: all other assays above

O=C/C=C/c1ccccc1
active: [10] 45.5 µM | [11] 27.8 µM
not listed: [13] | [14] | [16] | [18] | [19]
inactive: all other assays above

COP(=O)(OC)O/C(=C\Cl)c1cc(Cl)c(Cl)cc1Cl
active: [1] 154 µM | [3] 44.3 µM | [5] 26.9 µM | [7] 73.4 µM | [8] 34.9 µM | [9] 100 µM | [11] 5.86 µM
not listed: [10] | [13] | [17] | [18] | [20]
inactive: all other assays above

Cc1cc(Cl)ccc1O[C@H](C)C(=O)O
inactive: [2] | [3] | [4] | [5] | [7] | [8] | [9] | [14] | [12]
active: [1] 28.7 µM | [6] 100 µM

C=CCc1ccc(OC)cc1
not listed: [9] | [10] | [11] | [15] | [16] | [18] | [19] | [20]
inactive: all other assays above

C(=NC1CCCCC1)=NC1CCCCC1
active: [1] 2.46 µM | [2] 2.33 µM | [5] 17.2 µM | [10] 3.69 µM | [12] 1.97 µM
not listed: [9] | [13] | [17] | [18] | [19] | [20]
inactive: all other assays above

C=CC(=O)OCCCCCC(C)C
not listed: [11] | [16] | [17] | [18] | [20]
inactive: all other assays above
